These results are taken from the supplement of paper PMC6555819.

The subject of one assay is RARb homodimer (NR concentration 270 nM). Kind of assay: PBM binding z-score (relative to random genomic background probes); higher = stronger binding; sequences stand for … in GC…GCGATTGACAGCGTAGAATGAAGG
A digest of the protocol: (§1)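 Binding z-scores were set against random background probes. The data came from custom Agilent 4×180K protein-binding microarrays carrying double-stranded probes with 34-nt variable regions, incubated 1 h with ligand-free nuclear receptor dimers. Partner-specific antibodies detected binding, and scanned fluorescence was regression-normalized.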
AGTCAAAGTTGATCTAGGTAACGTAAGATATGCT gave a PBM binding z-score of -0.057.

CCTTACGGGTCACTGACAGGTCATAGCATTTGGA gave a PBM binding z-score of 4.59.

With TTACCGAGGTGAAAGGTCGTTGATGCACGCCTTG, the PBM binding z-score worked out at 2.67.

In the case of TCGAGTAGGTTACGTGGGCATTCAGGGATGAAGA, the PBM binding z-score worked out at 0.175.

In turn, ATCGAAAGGTCGACGAGGTGAGTATGCACCGTTT yielded a PBM binding z-score of 3.07.

For the sequence TCGAGTGGGTTACGGGGGCATTCAGGGATGAAGA, the PBM binding z-score is 2.26.

TCTCGGAGGACACGAAGGTCAGCGCTTTCCAGAG registered a PBM binding z-score of 3.93.

CCTCGGAGGTCAGAAGGTCAGAGCTGTCCGCTTT came in with a PBM binding z-score of 5.21.

As to CCTACTGGGGCACGAAAGGTCATTGATTCAGTGA, the PBM binding z-score was 4.81.

Sequence CGGCCAAGGTCAAAGGTCAGTGAAGAGATGACGG yielded a PBM binding z-score of 5.37.

The sequence AGCGAAAGGTCGAAGGTGAGTATACCCACCCGAA displayed a PBM binding z-score of 2.44.

Sequence AATACAGGGTCCTCGTAGGCCAGAGTACGCACAG returned a PBM binding z-score of 0.334.

In the case of AACGAAAGGTCGACGAGGTGAGTATACACCGTTT, the PBM binding z-score came out at 3.

CAAACTAGGTCACAGAGGTCAAACTCCGTGCGTA showed a PBM binding z-score of 5.75.

ACTAGCAGGCCAAGGGTGACTCAAGATTAGTCCG showed a PBM binding z-score of 0.337.

Take TCGAGTAGGTTAGGGGGGCATTCAGGGATGAAGA: the PBM binding z-score is 2.58.

With CAAACTAGGTCAAGAGGTCAAACTCCGCTTCCCG, the PBM binding z-score was 5.81.

The test system of another assay is RARg:RXRa (NR concentration 270 nM, RXRa partner concentration 90 nM). Described as above. A digest of the protocol: as §1
Sequence CCTACTGGGCCAAAAAGGTAATTGATGCCGATAA returned a PBM binding z-score of 0.0737.

Turning to TCTAGTTGGTCGCGGAGGTCACACACGACGGGTA, the PBM binding z-score turned out to be 3.94.

Regarding AGTAGCAGGCCAAGGGTCACTCAAGATTAGTCCG, the PBM binding z-score was 4.29.

The sequence GCTCGGAGGACAAGGTCACAGCTTTGTCCGTAGA registered a PBM binding z-score of 4.76.

The sequence ATCGAAAGGTCGACGAGGTGAGTATGCACCGTTT displayed a PBM binding z-score of 4.29.

Regarding CCTACTGGGGCACGAAAGGTCATTGATTCAGTGA, the PBM binding z-score was 4.75.

On to CGGCCAAGGTCAAAGGTCAGTGAAGAGATGACGG, for which the PBM binding z-score is 9.05.

CAAACTAGGTCACAGAGGTCAAACTCCGTGCGTA returned a PBM binding z-score of 7.7.

ACTAGCAGGCCAAGGGTGACTCAAGATTAGTCCG came in with a PBM binding z-score of 0.341.

A further assay deals with RARg homodimer (NR concentration 270 nM). The description is as above. In short, it runs like this: as §1
With ATCGAAAGGTCGACGAGGAGAGTATACACCGTTT, the PBM binding z-score was determined as 3.81.

For the sequence CCTACTGGGCCAAAAAGGTAATTGATGCCGATAA, the PBM binding z-score is -0.0665.

On to CGAACTAGGTCATCGAGGACAGTGAATACATTGA, for which the PBM binding z-score came out at 5.19.

The sequence TCTAGTTGGTCGCGGAGGTCACACACGACGGGTA returned a PBM binding z-score of 3.62.

Take CGAACTAAGTCATCCAGGACAGTGAATACATTGA: the PBM binding z-score came out at 0.549.

Regarding TCTGCTAGGTCAGGTGGTCAGCTAACGAGCTGCC, the PBM binding z-score is 3.58.

The sequence CGAACTAGGTCAACGACAGTGAATCTCCGCACGC returned a PBM binding z-score of 4.2.

In turn, AGTAGCAGGCCAAGGGTCACTCAAGATTAGTCCG gave a PBM binding z-score of 3.86.

The sequence CCTCGGAGGACAACCGGAGGTCAGAGCTGCCAGA showed a PBM binding z-score of 3.47.

TAGCCTAGGTCATTCAGGGGTCAGTATAGAAAGC yielded a PBM binding z-score of 6.28.

As for CGTCCAAGGTCACCAGGTCAGTGAAAGCGACGTG, the PBM binding z-score came out at 7.7.

Turning to TATCCTAGGTCAGATCGGGCCAGTATACGCTATA, the PBM binding z-score was 3.86.

Sequence CGAACTAAGTCACCAGGACAGTGAAGAGGTTGGA gave a PBM binding z-score of 0.343.

Take CCTACTGGGCCAAGGTCATTGAGCAGTCAAAGCA: the PBM binding z-score came out at 3.23.

CCTACTGGGCCAATAAGGTCATTGATGCCGATAA showed a PBM binding z-score of 2.87.

In turn, TCTGCTGGGTCAACGATGGTCAGCTAATCTGCTA registered a PBM binding z-score of 4.31.

Sequence GCTAGTAGGTCAGTAAAAGGTCACACACCGGTCG yielded a PBM binding z-score of 7.14.

For TGTCAAAGCTCAAAGGTAACGTAAGTATCCACAC, the PBM binding z-score came out at 0.498.

Turning to GCTCGGAGGACAAGGTCACAGCTTTGTCCGTAGA, the PBM binding z-score stood at 4.75.

CGAACTAGGTGATTGACAGGACAGTGAATAGTAA came in with a PBM binding z-score of 0.266.

The sequence CCTACTGGGCCAAAGGACATTGATTCCAATGCTC registered a PBM binding z-score of 0.664.

In turn, CGAACTAGGTCAAAGGACAGGGAAAGGCGACGTA came in with a PBM binding z-score of 4.68.

AGTCAAAGTTGATCTAGGTAACGTAAGATATGCT gave a PBM binding z-score of 0.579.

CCTTACGGGTCACTGACAGGTCATAGCATTTGGA: the PBM binding z-score was 5.71.

For the sequence TTACCGAGGTGAAAGGTCGTTGATGCACGCCTTG, the PBM binding z-score came out at 1.87.

As to TCGAGTAGGTTACGTGGGCATTCAGGGATGAAGA, the PBM binding z-score was found to be 0.607.

Sequence ATCGAAAGGTCGACGAGGTGAGTATGCACCGTTT had a PBM binding z-score of 4.29.

For the sequence TCGAGTGGGTTACGGGGGCATTCAGGGATGAAGA, the PBM binding z-score was 2.35.

Take TCTCGGAGGACACGAAGGTCAGCGCTTTCCAGAG: the PBM binding z-score is 4.24.

As for CCTCGGAGGTCAGAAGGTCAGAGCTGTCCGCTTT, the PBM binding z-score was determined as 7.12.

As to CCTACTGGGGCACGAAAGGTCATTGATTCAGTGA, the PBM binding z-score was found to be 4.85.

In turn, CGGCCAAGGTCAAAGGTCAGTGAAGAGATGACGG had a PBM binding z-score of 8.47.

In turn, AGCGAAAGGTCGAAGGTGAGTATACCCACCCGAA gave a PBM binding z-score of 4.05.

As to AATACAGGGTCCTCGTAGGCCAGAGTACGCACAG, the PBM binding z-score came out at 0.183.

Consider AACGAAAGGTCGACGAGGTGAGTATACACCGTTT, for which the PBM binding z-score was 3.73.

Consider CAAACTAGGTCACAGAGGTCAAACTCCGTGCGTA, for which the PBM binding z-score is 7.96.

ACTAGCAGGCCAAGGGTGACTCAAGATTAGTCCG registered a PBM binding z-score of 0.646.

TCGAGTAGGTTAGGGGGGCATTCAGGGATGAAGA showed a PBM binding z-score of 2.54.

Consider CAAACTAGGTCAAGAGGTCAAACTCCGCTTCCCG, for which the PBM binding z-score turned out to be 7.93.

For a further assay, the system named is RXRa DBDmut IVT, anti-RXR (DBD mutation: RXRa K156A/R161A, NR concentration 90 nM). The description is as above. In short, it runs like this: as §1
Regarding ATCGAAAGGTCGACGAGGAGAGTATACACCGTTT, the PBM binding z-score amounted to 1.18.

With CCTACTGGGCCAAAAAGGTAATTGATGCCGATAA, the PBM binding z-score was -0.561.

As for CGAACTAGGTCATCGAGGACAGTGAATACATTGA, the PBM binding z-score is 2.23.

Consider TCTAGTTGGTCGCGGAGGTCACACACGACGGGTA, for which the PBM binding z-score came to 0.932.

For the sequence CGAACTAAGTCATCCAGGACAGTGAATACATTGA, the PBM binding z-score was 0.248.

Regarding TCTGCTAGGTCAGGTGGTCAGCTAACGAGCTGCC, the PBM binding z-score was determined as 0.176.

CGAACTAGGTCAACGACAGTGAATCTCCGCACGC showed a PBM binding z-score of 1.61.

In turn, AGTAGCAGGCCAAGGGTCACTCAAGATTAGTCCG yielded a PBM binding z-score of 0.553.

For the sequence CCTCGGAGGACAACCGGAGGTCAGAGCTGCCAGA, the PBM binding z-score was 0.243.

TAGCCTAGGTCATTCAGGGGTCAGTATAGAAAGC yielded a PBM binding z-score of 2.75.

For the sequence CGTCCAAGGTCACCAGGTCAGTGAAAGCGACGTG, the PBM binding z-score amounted to 3.61.

As to TATCCTAGGTCAGATCGGGCCAGTATACGCTATA, the PBM binding z-score is 0.36.

Regarding CGAACTAAGTCACCAGGACAGTGAAGAGGTTGGA, the PBM binding z-score amounted to 0.000632.

CCTACTGGGCCAAGGTCATTGAGCAGTCAAAGCA: the PBM binding z-score stood at 1.23.

The sequence CCTACTGGGCCAATAAGGTCATTGATGCCGATAA came in with a PBM binding z-score of 1.09.

TCTGCTGGGTCAACGATGGTCAGCTAATCTGCTA gave a PBM binding z-score of 0.782.

GCTAGTAGGTCAGTAAAAGGTCACACACCGGTCG registered a PBM binding z-score of 0.784.

For TGTCAAAGCTCAAAGGTAACGTAAGTATCCACAC, the PBM binding z-score was -1.

Consider GCTCGGAGGACAAGGTCACAGCTTTGTCCGTAGA, for which the PBM binding z-score was determined as 1.17.

CGAACTAGGTGATTGACAGGACAGTGAATAGTAA: the PBM binding z-score was 0.246.

For the sequence CCTACTGGGCCAAAGGACATTGATTCCAATGCTC, the PBM binding z-score was -0.27.

For the sequence CGAACTAGGTCAAAGGACAGGGAAAGGCGACGTA, the PBM binding z-score amounted to 1.07.

AGTCAAAGTTGATCTAGGTAACGTAAGATATGCT returned a PBM binding z-score of -0.227.

The sequence CCTTACGGGTCACTGACAGGTCATAGCATTTGGA displayed a PBM binding z-score of 1.79.

As for TTACCGAGGTGAAAGGTCGTTGATGCACGCCTTG, the PBM binding z-score came out at 0.775.

The sequence TCGAGTAGGTTACGTGGGCATTCAGGGATGAAGA had a PBM binding z-score of 0.0477.

Regarding ATCGAAAGGTCGACGAGGTGAGTATGCACCGTTT, the PBM binding z-score was 1.3.

The sequence TCGAGTGGGTTACGGGGGCATTCAGGGATGAAGA came in with a PBM binding z-score of 2.33.

For TCTCGGAGGACACGAAGGTCAGCGCTTTCCAGAG, the PBM binding z-score stood at 0.82.

Consider CCTCGGAGGTCAGAAGGTCAGAGCTGTCCGCTTT, for which the PBM binding z-score is 2.31.

CCTACTGGGGCACGAAAGGTCATTGATTCAGTGA showed a PBM binding z-score of 0.748.

For the sequence CGGCCAAGGTCAAAGGTCAGTGAAGAGATGACGG, the PBM binding z-score is 3.57.

Sequence AGCGAAAGGTCGAAGGTGAGTATACCCACCCGAA gave a PBM binding z-score of 0.876.

On to AATACAGGGTCCTCGTAGGCCAGAGTACGCACAG, for which the PBM binding z-score is -0.129.

AACGAAAGGTCGACGAGGTGAGTATACACCGTTT returned a PBM binding z-score of 1.64.

In turn, CAAACTAGGTCACAGAGGTCAAACTCCGTGCGTA yielded a PBM binding z-score of 3.78.

Sequence ACTAGCAGGCCAAGGGTGACTCAAGATTAGTCCG came in with a PBM binding z-score of -0.454.

TCGAGTAGGTTAGGGGGGCATTCAGGGATGAAGA yielded a PBM binding z-score of 2.58.

The sequence CAAACTAGGTCAAGAGGTCAAACTCCGCTTCCCG registered a PBM binding z-score of 3.21.
